Assay results: PMC4552634, “A New Set of Chemical Starting Points with Plasmodium falciparum Transmission-Blocking Potential for Antimalarial Drug Discovery” (PLoS ONE, 2015)
Like-named read-outs stand apart in the source and are kept apart here. The campaign covered roughly 13,000 compounds. About 3,200 (25%) showed an effect of 50% or more. The list shows a part of the results.

Test system: P. falciparum stage V gametocytes
Parameters: BacTiter-Glo ATP luminescence viability of purified stage V gametocytes in 384-well plates, per cent inhibition versus DMSO
Settings: 48 h, 5 µM, inhibitor

SMILES	% Inhibition	% Inhibition (% Inhibition)
CC(C)NCC(O)Cn1c2ccc(Br)cc2c2cc(Br)ccc21 (stereo not shown) [TCMDC-124100]	43.74%	–
Cc1cc(O)nc(NC(=N)NOCc2ccccc2)n1 [TCMDC-131683]	7.113%	–
CC(=O)N(C)c1cccc(C(=O)Nc2cccc(-c3cccc(-c4nc5c(C)cccc5[nH]4)c3)c2)c1 [TCMDC-137071]	44.44%	–
CCNc1cc(C(=O)N[C@@H](Cc2ccccc2)[C@H](O)CNC(C)(C)Cc2ccccc2)cc(N2CCCC2=O)c1 [TCMDC-134567]	5.299%	–
CCOc1cc(C)ccc1C1CCN(CCCCNC(=O)c2nc(-c3ccc(C(F)(F)F)cc3)[nH]c2C)CC1 [TCMDC-138585]	-10.92%	–
CO/C(=C\C=C\c1cc2cc(Cl)c(Cl)cc2[nH]1)C(=O)NCCCN1CCN(c2ccncc2)CC1 [TCMDC-139184]	16.21%	–
CCCCOc1c(CCC)cc(Cc2cnc(N)nc2N)cc1CCC [TCMDC-137692]	-41.23%	–
CC(C)NCc1ccc(-c2cccc(-c3nc4ccc(C(F)(F)F)cc4[nH]3)c2)cc1 [TCMDC-132739]	37.23%	–
O=C(Nc1cccc(-c2cccc(-c3nc4ccc(C(F)(F)F)cc4[nH]3)c2)c1)c1cnc[nH]1 [TCMDC-136935]	37.83%	–
Nc1nc2c(c(=O)[nH]1)-c1cccc(Br)c1CC2 [TCMDC-137755]	-6.306%	–
Cc1nc(N=C(N)N)nc2cc3c(cc12)CCC3 [TCMDC-141187]	84.12%	–
COc1ccc(Nc2nc(N)c3cc(OC)c(OC)cc3n2)cc1OC.Cl [TCMDC-131881]	-0.9625%	–
CC(C)N(CC(=O)c1ccc(O)c(C(=O)O)c1)Cc1ccccc1 [TCMDC-131774]	0.6957%	–
CCc1cn2c3c(cc(C(=O)N[C@@H](Cc4ccccc4)[C@H](O)CNCc4cccc(C)c4)cc13)N(C)S(=O)(=O)CC2 [TCMDC-135923]	15.33%	–
CCCCCCN(CCCCCC)CCCCNc1c2ccc(Cl)cc2nc2ccc(OC)cc12 [TCMDC-137520]	100.6%	–
O=C(/C=C/c1ccc(Cl)c(Cl)c1)NC1CCC(CN2CCC(c3coc4ccccc34)CC2)CC1 (stereo not drawn) [TCMDC-140260]	-37.97%	–
Cc1ccccc1CNc1ccc2nc(N)nc(N)c2c1 [TCMDC-135439]	74.86%	–
NC(=NC1CC1)c1ccc2nc(CCCCCc3nc4ccc(C(N)=NC5CC5)cc4[nH]3)[nH]c2c1 [TCMDC-137236]	9.891%	–
Cc1cccc(C(=O)Nc2ccnc(N(C)C3CCN(Cc4cccc(O)c4)CC3)c2)c1 [TCMDC-134964]	-19.45%	–
CN1CCOc2ccc(Nc3nnc(-c4cccc(-c5cccnc5)c4)o3)cc2C1 [TCMDC-134278]	-13.91%	–
Clc1ccc(OCc2ccccc2)c(-c2nc(-c3nc4ccc(Cl)cc4[nH]3)cs2)c1 [TCMDC-136728]	-8.781%	–
Cc1[nH]c(C)c(-c2ccc(-c3ccc(OC(F)(F)F)cc3)cc2)c(=O)c1Cl [TCMDC-136060]	114.3%	–
CN1CCN(c2cc(NC(=O)c3ccc(-c4ccc(Cl)cc4)cc3)ccc2Cl)CC1 [TCMDC-138671]	-15.54%	–
CN(Cc1cc(C(F)(F)F)cc(C(F)(F)F)c1)C(=O)C1CNCC1c1ccc(F)cc1 (stereo not drawn) [TCMDC-137553]	10.31%	–
O=C(Nc1cc(F)c(F)c(-c2cccnc2)c1)N1CCc2cc(Cl)c(Cl)cc21 [TCMDC-139065]	25.18%	–
CN1CCC(NCc2ccc(-c3cccc(S(=O)(=O)NCC4CCCO4)c3)cc2)CC1 (stereo not shown) [TCMDC-132242]	58.26%	–

SMILES	% Inhibition	% Inhibition (% Inhibition)
COc1ccc2nccc([C@@H](O)CN3CCC(NCc4nc5c([N+](=O)[O-])cccc5[nH]4)CC3)c2c1 [TCMDC-140982]	-2.529%	–
O=C(Nc1ccc(-c2ccccc2)cc1)Nc1cccc(Cn2ncc(N3CCNCC3)c(Cl)c2=O)c1 [TCMDC-141920]	-37.77%	–
c1ccc2cc3c(NCCN4CCOCC4)ccnc3cc2c1 [TCMDC-125814]	-3.95%	–
COc1ccc(C(=O)NCCCCN2CCC(c3ccc4c(c3OC)CCCC4)CC2)cc1-c1ccc(C(F)(F)F)cc1 [TCMDC-138700]	-81.5%	–
CC[C@H]1CN2CC[C@H]1C[C@H]2[C@H](O)c1cc(/C=C/c2ccc(F)cc2)nc2ccc(OC)cc12 [TCMDC-141367]	91.47%	–
COC(=O)CCCCOc1cc(Cc2cnc(N)nc2N)cc(OC)c1OC [TCMDC-138041]	1.908%	–
O=C(/C=C/c1ccc(Cl)c(Cl)c1)NCCCCCCN1CCN(C(=O)Nc2cc(Cl)nc(Cl)c2)CC1 [TCMDC-135891]	-18.09%	–
CN(C)Cc1c(O)ccc2oc(Cc3ccccc3)cc12 [TCMDC-125816]	62.06%	–
O=C1COc2ccc(S(=O)(=O)N3CCC[C@@H]3CCN3CCC(c4c[nH]c5cnccc45)CC3)cc2N1 [TCMDC-141172]	41.57%	–
Cc1noc(-c2ccccc2)c1CN1CCCC2(CC(C(=O)NCc3cccc(F)c3F)=NO2)C1 (stereo not shown) [TCMDC-136606]	-21.45%	–
CN1CCC(NCCS(=O)(=O)c2cccc(Nc3ccc(-c4cccc(F)c4)cn3)c2)CC1 [TCMDC-134370]	8.325%	–
COc1cc2nc(N[C@@H](CO)c3ccccc3)nc(NCc3ccccc3)c2cc1OC [TCMDC-132024]	6.921%	–
COc1ccc(CN2CCC(N3CCc4cc(NC(=O)c5cc(C)on5)ccc43)C2)cc1Cl (stereo not drawn) [TCMDC-135080]	-33.25%	–
Cc1cccc2[nH]c(-c3cccc(-c4ccc(CN5CCCC5CN)cc4)c3)nc12 (stereo not shown) [TCMDC-132991]	36.61%	–
Cc1ccc(C)c(C2CCN(CCCCNC(=O)c3ccc(NC(=O)c4ccc(Cl)cc4)cc3)CC2)c1 [TCMDC-138330]	-7.9%	–
Fc1ccc(CNc2ccc3ncc(-c4cccnc4)n3n2)cc1 [TCMDC-136674]	19.94%	–
O=C(Nc1ccc(Cl)cc1)N1CCN(C2CCCCC2)CC1 [TCMDC-125819]	10%	–
COc1ccc(CNCc2cccc(-c3cccc(-c4nc5cccc(C)c5[nH]4)c3)c2)cc1.O=C(O)C(F)(F)F [TCMDC-132732]	-64.2%	–
CN(C)CCC1CCN(CCS(=O)(=O)c2cccc(Nc3ccc(-c4ccsc4)cn3)c2)CC1 [TCMDC-134377]	15.01%	–
C[C@@H](Oc1cc(-n2cnc3ccc(NC(=O)NC(C)(C)C)cc32)sc1C(N)=O)c1ccccc1Cl [TCMDC-135806]	66.79%	–
N=C1NC(=N)N(OCCCCCCON2C(=N)NC(=N)NC2C=Cc2ccccc2)C(C=Cc2ccccc2)N1 (stereo not drawn) [TCMDC-131602]	-13.97%	–
c1ccc(CN2CCC(NCc3cccc(-c4cncc5ccccc45)c3)CC2)cc1 [TCMDC-134152]	18.28%	–
OC(CNCCc1ccccc1)Cn1c2ccc(Cl)cc2c2cc(Cl)ccc21 (stereo not shown) [TCMDC-124135]	17.2%	–
CCOc1ccc2nc(C)cc(NN=Cc3ccccc3[N+](=O)[O-])c2c1 [TCMDC-142048]	91.47%	–
CCC(C)NS(=O)(=O)c1ccc2nc(Nc3ccc(C)c(Cl)c3)n(C3CCCCC3)c2c1 (stereo not drawn) [TCMDC-136233]	-49.77%	–
CN(C)CCOc1cc(NC(=O)Nc2ccc(-c3ccncc3)c(Cl)c2)ccc1I [TCMDC-139135]	19.45%	–

SMILES	% Inhibition	% Inhibition (% Inhibition)
O=C(NCCCc1ccccc1)c1ccc(O)c(-c2cc(Cl)cc(Cl)c2)c1 [TCMDC-140159]	-73.77%	–
COc1ccc2nccc([C@H](O)CN3CCC(NCc4nc5c(F)cccc5[nH]4)CC3)c2c1 [TCMDC-141062]	-21.41%	–
COc1ccc(Nc2ncc(Cl)c(Nc3cccnc3C(N)=O)n2)cc1N1CCN(C)CC1 [TCMDC-134163]	97.54%	–
Cc1cccc2[nH]c(-c3ccc(-c4cccc(CN5CCN(c6ccncc6)CC5)c4)cc3)nc12 [TCMDC-132913]	17.14%	–
O=C1NC(c2ccccc2)C2(CCN(CC(O)COc3cccc4ncccc34)CC2)O1 (stereo not drawn) [TCMDC-136710]	-26.23%	–
COc1ccc2c(c1CCNCCCCNCCc1c(OC)ccc3c1CCCC3)CCCC2 [TCMDC-137324]	111.7%	–
COc1ccc2nccc(NC(=O)C3(O)CCC(NCc4ccc5c(c4)NCCS5)CC3)c2n1 (stereo not drawn) [TCMDC-141406]	32.7%	–
Nc1nc(N)c2c(Cl)c(CNc3cccc(C(=O)O)c3)ccc2n1 [TCMDC-138268]	-3.552%	–
COc1cc(NC(=O)CCCN2CCN(c3cccc(Cl)c3Cl)CC2)ccc1N1CCN(C(C)C)CC1 [TCMDC-136697]	87.5%	–
COc1ccc(NC(=O)[C@H](CC(C)C)Nc2cc(C)nc(NCc3cccc(C)c3)n2)cc1 [TCMDC-134891]	-4.805%	–
CC(=O)N1N=C(c2ccc(Cl)cc2)Sc2c1nc(C1CCCCC1)n2C(C)=O [TCMDC-125191]	45.01%	–
Cc1nc2sccn2c1C(=O)NCCc1ccccc1Cl [TCMDC-136538]	1.524%	–
NC1=NC(c2ccccc2)(c2ccccc2)C(=O)N1CCCCc1ccccn1 [TCMDC-132209]	-31.55%	–
CN1CCC(N2CCN(CCOc3cc(NC(=O)/C=C/c4ccccc4Cl)ccc3Br)CC2)CC1 [TCMDC-140962]	101%	–
Oc1cccc(-c2nc3cc(C4=NC5CCCCC5N4)ccc3[nH]2)c1 (stereo not shown) [TCMDC-138108]	–	-4.911%
CC(C)CCNC(=N)Nc1ccc(OCCCOc2ccc(NC(=N)NCCC(C)C)cc2)cc1 [TCMDC-137615]	100.2%	–
CN(C)CCN(C)Cc1ccc(-c2ccc3c(Nc4ccc(Cl)cc4F)ccnc3c2)o1 [TCMDC-138388]	33.59%	–
O=C(Nc1ccc2c(c1)CCNCC2)Nc1ccc2ccccc2c1 [TCMDC-133733]	-8.361%	–
CC(CNc1ccnc(Nc2ccc3[nH]c(=O)[nH]c3c2)n1)c1ccccc1 (stereo not drawn) [TCMDC-136806]	-16.39%	–
O=C(/C=C/c1ccc(C(F)(F)F)cc1)NCCCCCN1CCN(C(=O)Nc2ccc(F)c(Cl)c2)CC1 [TCMDC-136096]	8.329%	–
Cc1cccc2nc(-c3ccc(-c4ccc(CN5CCCC(O)C5)cc4)s3)[nH]c12.O=C(O)C(F)(F)F (stereo not shown) [TCMDC-133827]	-10.01%	–
CC[C@H](C)CNC(=O)c1cncc(-c2ccc(CNCC3CNCCCO3)cc2)c1 (stereo partly shown) [TCMDC-134269]	2.096%	–
Clc1ccc(-c2ncc(-c3ccncc3)[nH]2)cc1Cl [TCMDC-135775]	-31.04%	–
CCCN(CCCCCCNCCc1ccc(Cl)cc1)CCc1ccc(O)c(O)c1 [TCMDC-131274]	104.4%	–
